Measurements reported in the supplement of paper PMC10849652.
Of roughly 8,800 targets only a part is listed; those with a hit were picked by preference. About 0.5% of all pairs of compound and target were hits.

Columns and labels:
Test in all cases: log2 fold change, soluble protein after heating vs DMSO (PISA); higher = thermal stabilisation; K562 lysate, 10 uM; active = over 0.2 and 3.5 SD of the protein, either way, in both replicates (recomputed)
nilotinib = compound: Cc1cn(-c2cc(NC(=O)c3ccc(C)c(Nc4nccc(-c5cccnc5)n4)c3)cc(C(F)(F)F)c2)cn1 [nilotinib]
How it was run: (§1)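 Log-two fold change in thermal stability relative to solvent controls is reported from duplicates. For each sample, crude K562 extract from dounce-homogenised pellets in PBS pH 7.4 with 1 mM MgCl2, at 1 mg/mL protein, was treated with 10 μM compound for 30 min. Aliquots heated for 3 min across 48°C-58°C were pooled, brought to 0.5% NP-40 at 4°C and cleared at 21,000xg for 90 min. The supernatant was quantified by TMTpro 16plex LC-MS/MS with channel sums equalised.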

[1] = compound: Cc1nc(Nc2n[nH]c3c2CN(C(=O)N[C@H](CN(C)C)c2ccccc2)C3(C)C)c2sccc2n1
How it was run: as §1

dasatinib = compound: Cc1nc(Nc2ncc(C(=O)Nc3c(C)cccc3Cl)s2)cc(N2CCN(CCO)CC2)n1 [dasatinib]
How it was run: as §1

[2] = compound: Cc1ncc(-c2ccnc(Nc3ccc(S(C)(=O)=O)cc3)n2)n1C(C)C
How it was run: as §1

[3] = compound: Cn1cc(-c2ccc3c(c2)CCN3C(=O)Cc2cccc(C(F)(F)F)c2)c2c(N)ncnc21
How it was run: as §1

quisinostat = compound: Cn1cc(CNCC2CCN(c3ncc(C(=O)NO)cn3)CC2)c2ccccc21 [quisinostat]
How it was run: as §1

tipifarnib = compound: Cn1cncc1[C@@](N)(c1ccc(Cl)cc1)c1ccc2c(c1)c(-c1cccc(Cl)c1)cc(=O)n2C [tipifarnib]
How it was run: as §1

[4] = compound: NC(=O)Nc1cc(-c2cccc(F)c2)sc1C(=O)N[C@H]1CCCNC1
How it was run: as §1

[5] = compound: NC(=O)c1cnc(N[C@@H]2CCCC[C@@H]2N)nc1Nc1cccc(-n2nccn2)c1
How it was run: as §1

[6] = compound: NCC(=O)Nc1ccc(-n2nc(C(F)(F)F)cc2-c2ccc3c(ccc4ccccc43)c2)cc1
How it was run: as §1

[7] = compound: O=C1NC(=O)C(c2cnc3ccccn23)=C1c1cn2c3c(cc(F)cc13)CN(C(=O)N1CCCCC1)CC2
How it was run: as §1

entospletinib = compound: c1cn2cc(-c3ccc4cn[nH]c4c3)nc(Nc3ccc(N4CCOCC4)cc3)c2n1 [entospletinib]
How it was run: as §1

[8] = compound: NC1(c2ccc(-c3nc4ccn5c(=O)[nH]nc5c4cc3-c3ccccc3)cc2)CCC1
How it was run: as §1

vorinostat = compound: O=C(CCCCCCC(=O)Nc1ccccc1)NO [vorinostat]
How it was run: as §1

silmitasertib = compound: O=C(O)c1ccc2c(c1)nc(Nc1cccc(Cl)c1)c1ccncc12 [silmitasertib]
How it was run: as §1

Measured: log2 fold change

LIMK1 (UniProt P53667)
inactive: nilotinib -0.315 | [1] 0.008 | dasatinib 0.4 | [2] 0.031 | [3] 0.146 | quisinostat -0.145 | tipifarnib 0.102 | [4] 0.126 | [5] 0.118 | [6] -0.127 | [7] 0.281 | entospletinib 0.027

LRRIQ1 (UniProt Q96JM4)
UniProt Q96JM4, sequence (Q96JM4 whole entry, looked up): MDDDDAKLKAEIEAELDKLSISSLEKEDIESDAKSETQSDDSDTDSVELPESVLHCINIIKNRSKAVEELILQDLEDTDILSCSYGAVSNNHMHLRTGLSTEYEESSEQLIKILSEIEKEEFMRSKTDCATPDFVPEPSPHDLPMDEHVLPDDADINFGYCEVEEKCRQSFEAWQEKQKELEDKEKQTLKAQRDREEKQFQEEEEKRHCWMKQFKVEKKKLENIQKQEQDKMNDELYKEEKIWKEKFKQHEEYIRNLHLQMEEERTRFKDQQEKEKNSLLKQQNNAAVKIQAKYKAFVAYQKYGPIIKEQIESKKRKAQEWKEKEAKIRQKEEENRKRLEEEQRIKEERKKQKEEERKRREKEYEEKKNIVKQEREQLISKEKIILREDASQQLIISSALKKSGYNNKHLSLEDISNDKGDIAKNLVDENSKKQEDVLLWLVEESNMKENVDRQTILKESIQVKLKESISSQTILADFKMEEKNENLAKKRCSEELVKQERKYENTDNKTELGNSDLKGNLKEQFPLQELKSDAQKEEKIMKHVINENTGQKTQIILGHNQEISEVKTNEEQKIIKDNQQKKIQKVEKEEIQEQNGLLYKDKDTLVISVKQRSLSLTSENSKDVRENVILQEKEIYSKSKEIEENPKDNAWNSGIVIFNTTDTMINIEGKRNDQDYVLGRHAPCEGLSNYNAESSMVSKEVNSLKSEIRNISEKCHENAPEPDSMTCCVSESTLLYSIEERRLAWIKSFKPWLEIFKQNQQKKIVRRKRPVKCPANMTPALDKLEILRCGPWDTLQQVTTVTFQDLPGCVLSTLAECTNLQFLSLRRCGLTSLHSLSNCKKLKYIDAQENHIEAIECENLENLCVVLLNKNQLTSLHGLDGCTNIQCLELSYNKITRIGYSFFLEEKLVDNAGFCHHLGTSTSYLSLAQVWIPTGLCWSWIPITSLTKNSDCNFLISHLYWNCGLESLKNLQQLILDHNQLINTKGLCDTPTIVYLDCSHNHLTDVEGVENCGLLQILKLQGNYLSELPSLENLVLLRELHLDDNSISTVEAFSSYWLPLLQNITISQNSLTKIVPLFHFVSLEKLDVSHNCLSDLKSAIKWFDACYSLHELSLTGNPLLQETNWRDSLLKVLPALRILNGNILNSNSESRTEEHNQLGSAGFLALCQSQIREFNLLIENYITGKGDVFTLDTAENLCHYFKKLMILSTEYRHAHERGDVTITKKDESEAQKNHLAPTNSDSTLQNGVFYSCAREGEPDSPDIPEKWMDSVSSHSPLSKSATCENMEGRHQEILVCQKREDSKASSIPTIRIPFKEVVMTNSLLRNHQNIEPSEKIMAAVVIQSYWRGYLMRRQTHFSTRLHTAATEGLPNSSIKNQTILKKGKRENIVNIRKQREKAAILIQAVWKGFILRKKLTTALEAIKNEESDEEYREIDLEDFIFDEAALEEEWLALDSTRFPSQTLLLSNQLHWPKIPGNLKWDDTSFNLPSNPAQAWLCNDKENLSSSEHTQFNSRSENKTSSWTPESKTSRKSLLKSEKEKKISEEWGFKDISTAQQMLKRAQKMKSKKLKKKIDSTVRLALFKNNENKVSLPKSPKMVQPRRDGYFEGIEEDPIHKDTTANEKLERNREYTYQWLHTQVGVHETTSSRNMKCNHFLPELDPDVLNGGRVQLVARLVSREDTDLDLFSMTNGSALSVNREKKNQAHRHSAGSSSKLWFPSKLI
inactive: quisinostat -0.518 | [4] 0.242 | [5] 0.019 | [6] 0.056
active: [7] 0.754

LRRC9 (UniProt Q6ZRR7)
inactive: quisinostat -0.171 | [4] -0.038 | [6] 0.106 | [7] -0.034 | entospletinib 0.011

MAN2B2 (UniProt Q9Y2E5)
inactive: nilotinib -0.039 | [1] -0.173 | dasatinib 0.051 | [2] -0.004 | [3] 0.011 | quisinostat -0.033 | tipifarnib -0.041 | [4] 0.04 | [5] 0.038 | [8] 0.033 | vorinostat 0.117 | silmitasertib -0.014 | [7] -0.005 | entospletinib 0.019

LSM11 (UniProt P83369)
inactive: dasatinib 0.266 | [3] -0.049 | quisinostat -0.114 | [4] 0.049 | [8] -0.037 | [6] 0.233 | vorinostat -0.027 | silmitasertib 0.194 | [7] 0.014 | entospletinib -0.02

MAP4K4 isoform 6 (UniProt O95819)
inactive: dasatinib -0.01 | [3] 0.115 | [5] 0.021 | [8] 0.083 | vorinostat -0.134 | silmitasertib 0.02 | entospletinib 0.094

MAP4K2 (UniProt Q12851)
active: [4] 0.965
inactive: dasatinib 0.511 | [3] 0.123 | quisinostat -0.193 | [5] 0.159 | [8] -0.062 | [6] 0.03 | vorinostat -0.263 | silmitasertib 0.064 | [7] -0.104 | entospletinib 0.15

LRRC7 (UniProt Q96NW7)
inactive: dasatinib 0.059 | [3] -0.043 | quisinostat 0.128 | [4] -0.009 | [5] 0.069 | [6] -0.097 | [7] -0.012 | entospletinib -0.108

KIF21A (UniProt H0YI78)
inactive: nilotinib 0.067 | [1] -0.005 | dasatinib 0.044 | [2] 0.143 | [3] 0.055 | tipifarnib -0.069 | [5] 0.104 | [8] 0.082 | vorinostat -0.113 | silmitasertib -0.016

KIF26A (UniProt Q9ULI4)
inactive: nilotinib 0.035 | [1] -0.013 | dasatinib 0.003 | [2] 0.01 | [3] 0.014 | quisinostat -0.092 | tipifarnib 0.226 | [4] -0.078 | [8] -0.091 | [6] -0.01 | vorinostat -0.178 | silmitasertib 0.068 | [7] -0.016 | entospletinib 0.057

LRPPRC (UniProt H7C3W8)
inactive: [6] 0.792

MPP5 (UniProt Q8N3R9)
inactive: nilotinib 0.015 | [1] -0.013 | dasatinib 0.028 | [2] -0.069 | [3] 0.009 | quisinostat -0.052 | tipifarnib 0.142 | [4] 0.002 | [8] -0.053 | [6] 0.015 | vorinostat 0.016 | silmitasertib -0.1 | [7] 0 | entospletinib 0.013

MDM2 isoform 11 (UniProt Q00987)
inactive: quisinostat -0.2 | [4] -0.077 | [8] -0.195 | [6] -0.137 | vorinostat -0.062 | silmitasertib 0 | [7] -0.039

MAP3K6 (UniProt O95382)
inactive: nilotinib 0.122 | [1] -0.023 | [2] 0.006 | tipifarnib -0.011 | [6] -0.088 | entospletinib -0.043

MDM1 (UniProt Q8TC05)
inactive: nilotinib -0.073 | [1] -0.008 | dasatinib 0.015 | [2] -0.149 | [3] 0.056 | tipifarnib 0.006 | [5] -0.005 | [8] 0.061 | [6] 0.056 | vorinostat 0.085 | silmitasertib 0.093 | entospletinib -0.119

MAPKAP1 (UniProt Q9BPZ7)
inactive: nilotinib 0.105 | [1] -0.118 | dasatinib -0.085 | [2] 0.083 | [3] -0.003 | quisinostat -0.087 | tipifarnib -0.056 | [4] 0.042 | [8] -0.093 | vorinostat -0.111 | silmitasertib 0.187 | [7] -0.018 | entospletinib -0.157

MARF1 (UniProt Q9Y4F3)
active: vorinostat -0.471
inactive: nilotinib -0.064 | [1] 0.024 | dasatinib -0.031 | [2] 0.031 | [3] -0.03 | quisinostat -0.053 | tipifarnib -0.062 | [4] 0.088 | [8] -0.035 | [6] 0.006 | silmitasertib 0.003 | [7] -0.045 | entospletinib 0.049

MRPL22 (UniProt Q9NWU5)
active: vorinostat -0.687
inactive: nilotinib 0.04 | [1] 0.017 | [2] 0.03 | quisinostat 0.025 | tipifarnib -0.003 | [4] -0.001 | [5] -0.073 | [8] 0.081 | silmitasertib 0.001 | [7] -0.007

KRI1 (UniProt Q8N9T8)
inactive: nilotinib -0.099 | [1] 0.02 | dasatinib -0.025 | [2] 0 | [3] -0.014 | quisinostat -0.125 | tipifarnib -0.073 | [4] -0.006 | [8] 0.06 | [6] 0.085 | silmitasertib -0.023 | [7] -0.007 | entospletinib -0.07
active: vorinostat -0.285

LYN isoform 2 (UniProt P07948)
inactive: nilotinib 0.125 | [1] 0.143 | dasatinib 0.438 | [2] 0.257 | [3] 0.061 | quisinostat -0.111 | tipifarnib -0.615 | [4] 0.748 | [8] -0.053 | vorinostat -0.118 | silmitasertib 0.049 | [7] -0.31 | entospletinib 0.129

MANEA (UniProt Q5SRI9)
inactive: dasatinib -0.003 | [3] 0.046 | quisinostat 0.046 | [4] 0.05 | [5] 0.01 | [8] -0.044 | [6] 0 | vorinostat 0.217 | silmitasertib -0.103 | [7] -0.047 | entospletinib 0.055

KMT2B (UniProt Q9UMN6)
inactive: dasatinib 0.013 | [3] 0.108 | quisinostat 0.346 | [4] -0.047 | [8] 0.122 | vorinostat 0.531 | [7] 0.211 | entospletinib 0.116
active: silmitasertib -0.76

KLC1 isoform 10 (UniProt Q07866)
UniProt Q07866, sequence (Q07866 whole entry, looked up): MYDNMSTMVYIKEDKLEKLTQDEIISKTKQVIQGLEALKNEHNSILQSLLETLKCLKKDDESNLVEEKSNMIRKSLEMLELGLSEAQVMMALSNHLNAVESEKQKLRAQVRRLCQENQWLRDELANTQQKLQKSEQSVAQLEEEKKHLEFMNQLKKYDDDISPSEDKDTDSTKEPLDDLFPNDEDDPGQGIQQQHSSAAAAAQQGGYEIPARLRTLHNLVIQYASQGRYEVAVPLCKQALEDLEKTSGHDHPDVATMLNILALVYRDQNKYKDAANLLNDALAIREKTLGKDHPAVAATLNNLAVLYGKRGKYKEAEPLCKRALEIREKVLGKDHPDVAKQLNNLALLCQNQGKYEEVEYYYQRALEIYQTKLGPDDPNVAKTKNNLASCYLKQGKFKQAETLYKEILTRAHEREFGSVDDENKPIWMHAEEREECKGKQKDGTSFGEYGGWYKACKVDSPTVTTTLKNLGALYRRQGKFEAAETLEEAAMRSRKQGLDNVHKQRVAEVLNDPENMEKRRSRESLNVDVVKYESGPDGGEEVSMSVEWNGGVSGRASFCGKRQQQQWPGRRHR
inactive: [8] -0.159 | vorinostat -0.144 | silmitasertib -0.165 | entospletinib -0.171

LY6E (UniProt Q16553)
inactive: nilotinib -0.141 | [1] 0.031 | [2] 0.056 | tipifarnib 0.033 | [5] 0.08 | [6] 0.165 | entospletinib -0.013

MED25 isoform 3 (UniProt Q71SY5)
inactive: nilotinib 0.132 | [1] 0.026 | dasatinib -0.039 | [2] 0.097 | [3] -0.017 | quisinostat -0.008 | tipifarnib -0.024 | [4] 0.029 | [5] -0.013 | [8] -0.073 | silmitasertib 0.021 | [7] 0.024 | entospletinib 0.127
active: vorinostat -0.294

MEGF8 (UniProt Q7Z7M0)
UniProt Q7Z7M0, sequence (Q7Z7M0 whole entry, looked up): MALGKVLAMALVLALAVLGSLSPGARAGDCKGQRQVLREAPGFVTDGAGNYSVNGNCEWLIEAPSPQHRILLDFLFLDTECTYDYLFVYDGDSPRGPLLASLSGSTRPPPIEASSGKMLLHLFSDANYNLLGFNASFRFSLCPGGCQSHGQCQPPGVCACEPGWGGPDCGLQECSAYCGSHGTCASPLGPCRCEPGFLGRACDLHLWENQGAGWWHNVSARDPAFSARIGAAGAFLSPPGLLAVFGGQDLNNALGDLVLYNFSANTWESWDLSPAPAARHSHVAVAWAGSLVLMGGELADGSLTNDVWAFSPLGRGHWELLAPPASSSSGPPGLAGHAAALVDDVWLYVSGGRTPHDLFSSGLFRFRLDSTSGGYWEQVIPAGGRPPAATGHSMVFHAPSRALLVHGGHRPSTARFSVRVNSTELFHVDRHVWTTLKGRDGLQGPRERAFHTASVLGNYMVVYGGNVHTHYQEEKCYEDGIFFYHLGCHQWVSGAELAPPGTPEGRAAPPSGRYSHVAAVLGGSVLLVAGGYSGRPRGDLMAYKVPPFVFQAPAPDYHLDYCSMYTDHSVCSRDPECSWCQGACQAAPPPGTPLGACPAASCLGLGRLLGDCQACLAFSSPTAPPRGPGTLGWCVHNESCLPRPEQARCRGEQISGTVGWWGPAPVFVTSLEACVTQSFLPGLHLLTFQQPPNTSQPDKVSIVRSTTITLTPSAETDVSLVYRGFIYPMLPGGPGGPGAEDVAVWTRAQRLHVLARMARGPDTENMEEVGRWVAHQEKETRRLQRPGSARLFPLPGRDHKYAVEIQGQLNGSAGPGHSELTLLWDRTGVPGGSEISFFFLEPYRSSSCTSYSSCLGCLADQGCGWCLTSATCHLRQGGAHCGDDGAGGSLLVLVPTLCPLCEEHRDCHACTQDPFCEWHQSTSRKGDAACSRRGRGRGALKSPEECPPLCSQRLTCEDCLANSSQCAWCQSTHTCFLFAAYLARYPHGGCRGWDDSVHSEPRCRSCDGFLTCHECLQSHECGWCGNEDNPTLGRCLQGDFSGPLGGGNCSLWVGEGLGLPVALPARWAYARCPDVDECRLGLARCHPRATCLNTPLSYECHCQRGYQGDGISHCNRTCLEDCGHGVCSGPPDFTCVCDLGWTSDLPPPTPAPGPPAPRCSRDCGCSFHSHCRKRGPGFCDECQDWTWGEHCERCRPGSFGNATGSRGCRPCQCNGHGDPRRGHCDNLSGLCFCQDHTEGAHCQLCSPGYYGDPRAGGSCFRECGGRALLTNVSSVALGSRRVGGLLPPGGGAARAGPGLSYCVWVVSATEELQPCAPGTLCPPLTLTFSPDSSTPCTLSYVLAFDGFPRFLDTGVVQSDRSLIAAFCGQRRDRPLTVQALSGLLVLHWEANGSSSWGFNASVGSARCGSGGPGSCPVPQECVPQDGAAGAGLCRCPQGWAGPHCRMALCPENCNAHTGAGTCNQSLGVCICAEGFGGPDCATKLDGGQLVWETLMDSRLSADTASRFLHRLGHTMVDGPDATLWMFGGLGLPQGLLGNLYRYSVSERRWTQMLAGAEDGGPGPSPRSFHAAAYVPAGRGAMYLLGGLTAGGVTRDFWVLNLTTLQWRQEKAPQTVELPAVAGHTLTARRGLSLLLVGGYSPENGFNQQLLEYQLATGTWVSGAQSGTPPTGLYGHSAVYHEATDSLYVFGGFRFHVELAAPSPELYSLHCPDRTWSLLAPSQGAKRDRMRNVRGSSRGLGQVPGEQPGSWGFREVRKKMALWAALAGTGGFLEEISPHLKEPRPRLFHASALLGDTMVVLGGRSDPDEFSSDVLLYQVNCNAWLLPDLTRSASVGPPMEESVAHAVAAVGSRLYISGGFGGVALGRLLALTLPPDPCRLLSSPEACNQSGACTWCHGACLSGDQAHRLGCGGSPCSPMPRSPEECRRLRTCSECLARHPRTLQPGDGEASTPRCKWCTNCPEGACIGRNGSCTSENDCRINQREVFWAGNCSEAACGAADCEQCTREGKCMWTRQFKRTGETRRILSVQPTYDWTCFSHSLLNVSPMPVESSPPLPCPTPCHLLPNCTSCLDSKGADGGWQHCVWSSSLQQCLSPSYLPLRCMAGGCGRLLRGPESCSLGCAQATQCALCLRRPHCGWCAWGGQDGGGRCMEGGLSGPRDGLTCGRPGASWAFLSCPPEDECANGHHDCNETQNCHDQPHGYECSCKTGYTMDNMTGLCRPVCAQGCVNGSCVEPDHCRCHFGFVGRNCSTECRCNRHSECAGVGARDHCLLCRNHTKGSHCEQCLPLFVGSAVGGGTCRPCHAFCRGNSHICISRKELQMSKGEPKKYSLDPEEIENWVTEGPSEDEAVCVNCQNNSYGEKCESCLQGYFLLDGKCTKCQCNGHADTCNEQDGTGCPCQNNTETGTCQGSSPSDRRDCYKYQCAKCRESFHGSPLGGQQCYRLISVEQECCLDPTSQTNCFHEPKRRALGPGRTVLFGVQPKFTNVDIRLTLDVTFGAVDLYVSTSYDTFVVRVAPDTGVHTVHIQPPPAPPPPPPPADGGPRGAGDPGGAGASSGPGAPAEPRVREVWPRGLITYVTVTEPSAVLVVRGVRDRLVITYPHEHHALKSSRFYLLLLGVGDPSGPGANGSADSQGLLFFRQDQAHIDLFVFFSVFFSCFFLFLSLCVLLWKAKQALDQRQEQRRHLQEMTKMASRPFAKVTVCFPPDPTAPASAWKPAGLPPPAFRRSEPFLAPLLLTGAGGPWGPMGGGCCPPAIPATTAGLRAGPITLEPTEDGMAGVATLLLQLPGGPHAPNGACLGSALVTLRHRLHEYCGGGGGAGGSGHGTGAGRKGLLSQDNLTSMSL
inactive: dasatinib -0.059 | [3] -0.003 | quisinostat 0.047 | [4] -0.073 | [8] -0.073 | vorinostat 0.05 | silmitasertib -0.062 | [7] 0.02 | entospletinib -0.048

LRP1 (UniProt Q07954)
inactive: [4] 0.114 | [5] 0.122 | [6] 0.233 | [7] 0.296 | entospletinib -0.032
active: quisinostat -0.936

MAPK12 (UniProt P53778)
inactive: nilotinib 0.082 | [1] 0.048 | dasatinib -0.057 | [2] 0.085 | quisinostat 0.051 | tipifarnib -0.005 | [4] -0.015 | [8] -0.044 | [6] 0 | vorinostat 0.181 | silmitasertib -0.027 | [7] -0.067 | entospletinib -0.027
active: [3] 0.375
